From the supplement of paper PMC8728848
Shown is part of a subset that was picked to be rich in the strongest signals.

Experiments:
Test in all cases: glycan array binding signal (z-score within array); higher = stronger binding
Conditions in all cases: glycan notation: IUPAC condensed, linker removed; mutation: F63H
Fuc(a1-2)Gal(b1-3)GalNAc = target: Fuc(a1-2)Gal(b1-3)GalNAc
Procedure, shortened: (§1)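 Negative Z-scores can be read as non-binding. The Z-score is calculated within each array and then averaged across arrays of one protein sequence at different concentrations or buffers and across linkers. Arrays, 3228 in all, were curated from the Consortium for Functional Glycomics database and kept only where the protein sequence was available.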

[1] = target: Fuc(a1-2)Gal(b1-3)GalNAc(b1-3)Gal(a1-4)Gal(b1-4)Glc
Procedure, shortened: as §1

[2] = target: Fuc(a1-2)Gal(b1-3)GlcNAc(b1-3)Gal(b1-4)Glc
Procedure, shortened: as §1

[3] = target: Fuc(a1-2)Gal(b1-3)GlcNAc(b1-3)[Neu5Ac(a2-6)Gal(b1-4)GlcNAc(b1-6)]Gal(b1-4)Glc
Procedure, shortened: as §1

[4] = target: Fuc(a1-2)Gal(b1-4)GlcNAc(b1-3)Gal(b1-4)GlcNAc(b1-3)Gal(b1-4)GlcNAc
Procedure, shortened: as §1

[5] = target: Fuc(a1-2)[GalNAc(b1-3)]Gal
Procedure, shortened: as §1

Fuc(a1-3)GlcNAc = target: Fuc(a1-3)GlcNAc
Procedure, shortened: as §1

[6] = target: Fuc(a1-3)[GalNAc(b1-4)]GlcNAc6S
Procedure, shortened: as §1

Gal(a1-3)Gal = target: Gal(a1-3)Gal
Procedure, shortened: as §1

Gal(a1-3)Gal(b1-4)GlcNAc = target: Gal(a1-3)Gal(b1-4)GlcNAc
Procedure, shortened: as §1

[7] = target: Gal(a1-3)Gal(b1-4)GlcNAc(b1-6)GalNAc
Procedure, shortened: as §1

[8] = target: Gal(a1-4)Gal(b1-4)GlcNAc(b1-2)Man(a1-3)[Gal(a1-4)Gal(b1-4)GlcNAc(b1-2)Man(a1-6)]Man(b1-4)GlcNAc(b1-4)GlcNAc
Procedure, shortened: as §1

Gal(b1-3)Gal(b1-4)GlcNAc = target: Gal(b1-3)Gal(b1-4)GlcNAc
Procedure, shortened: as §1

Gal(b1-3)GalNAc = target: Gal(b1-3)GalNAc
Procedure, shortened: as §1

[9] = target: Gal(b1-3)GalNAc(a1-3)[Fuc(a1-2)]Gal(b1-4)Glc
Procedure, shortened: as §1

[10] = target: Gal(b1-3)GalNAc(a1-3)[Fuc(a1-2)]Gal(b1-4)GlcNAc
Procedure, shortened: as §1

[11] = target: Gal(b1-3)GalNAc(b1-4)Gal(b1-4)Glc
Procedure, shortened: as §1

[12] = target: Gal(b1-3)GlcNAc(a1-3)Gal(b1-4)GlcNAc
Procedure, shortened: as §1

[13] = target: Gal(b1-3)GlcNAc(b1-3)Gal(b1-4)GlcNAc(b1-3)Gal(b1-4)GlcNAc(b1-2)[Gal(b1-3)GlcNAc(b1-3)Gal(b1-4)GlcNAc(b1-3)Gal(b1-4)GlcNAc(b1-6)]Man(a1-6)[Gal(b1-3)GlcNAc(b1-3)Gal(b1-4)GlcNAc(b1-3)Gal(b1-4)GlcNAc(b1-2)Man(a1-3)]Man(b1-4)GlcNAc(b1-4)[Fuc(a1-6)]GlcNAc
Procedure, shortened: as §1

[14] = target: Gal(b1-3)GlcNAc(b1-6)GalNAc
Procedure, shortened: as §1

[15] = target: Gal(b1-4)GlcNAc(b1-2)Man(a1-3)[Gal(b1-4)GlcNAc(b1-2)Man(a1-6)][Gal(b1-4)GlcNAc(b1-4)]Man(b1-4)GlcNAc(b1-4)[Fuc(a1-6)]GlcNAc
Procedure, shortened: as §1

[16] = target: Gal(b1-4)GlcNAc(b1-2)Man(a1-6)[GlcNAc(b1-2)Man(a1-3)]Man(b1-4)GlcNAc(b1-4)GlcNAc
Procedure, shortened: as §1

[17] = target: Gal(b1-4)GlcNAc(b1-2)[Gal(b1-4)GlcNAc(b1-6)]Man(a1-6)[GlcNAc(b1-4)][Gal(b1-4)GlcNAc(b1-2)Man(a1-3)]Man(b1-4)GlcNAc(b1-4)GlcNAc
Procedure, shortened: as §1

[18] = target: Gal(b1-4)GlcNAc(b1-2)[Gal(b1-4)GlcNAc(b1-6)]Man(a1-6)[GlcNAc(b1-4)][Gal(b1-4)GlcNAc(b1-2)[Gal(b1-4)GlcNAc(b1-4)]Man(a1-3)]Man(b1-4)GlcNAc(b1-4)[Fuc(a1-6)]GlcNAc
Procedure, shortened: as §1

[19] = target: Gal(b1-4)GlcNAc(b1-3)Gal(b1-4)GlcNAc(b1-3)Gal(b1-4)GlcNAc(b1-2)Man(a1-3)[Gal(b1-4)GlcNAc(b1-3)Gal(b1-4)GlcNAc(b1-3)Gal(b1-4)GlcNAc(b1-2)Man(a1-6)]Man(b1-4)GlcNAc(b1-4)[Fuc(a1-6)]GlcNAc
Procedure, shortened: as §1

[20] = target: Gal(b1-4)GlcNAc(b1-3)Gal(b1-4)GlcNAc(b1-3)Gal(b1-4)GlcNAc(b1-3)Gal(b1-4)GlcNAc(b1-3)Gal(b1-4)GlcNAc(b1-2)Man(a1-3)[Gal(b1-4)GlcNAc(b1-3)Gal(b1-4)GlcNAc(b1-3)Gal(b1-4)GlcNAc(b1-3)Gal(b1-4)GlcNAc(b1-3)Gal(b1-4)GlcNAc(b1-2)Man(a1-6)]Man(b1-4)GlcNAc(b1-4)[Fuc(a1-6)]GlcNAc
Procedure, shortened: as §1

[21] = target: Gal(b1-4)GlcNAc(b1-3)Gal(b1-4)GlcNAc(b1-3)Gal(b1-4)GlcNAc(b1-3)Gal(b1-4)GlcNAc(b1-3)Gal(b1-4)GlcNAc(b1-3)Gal(b1-4)GlcNAc(b1-2)Man(a1-3)[Gal(b1-4)GlcNAc(b1-3)Gal(b1-4)GlcNAc(b1-3)Gal(b1-4)GlcNAc(b1-3)Gal(b1-4)GlcNAc(b1-3)Gal(b1-4)GlcNAc(b1-3)Gal(b1-4)GlcNAc(b1-2)Man(a1-6)]Man(b1-4)GlcNAc(b1-4)GlcNAc
Procedure, shortened: as §1

[22] = target: Gal(b1-4)GlcNAc(b1-3)Gal(b1-4)GlcNAc(b1-3)GalNAc
Procedure, shortened: as §1

[23] = target: Gal(b1-4)GlcNAc(b1-3)Gal(b1-4)GlcNAc(b1-3)[Gal(b1-4)GlcNAc(b1-3)Gal(b1-4)GlcNAc(b1-6)]GalNAc
Procedure, shortened: as §1

[24] = target: Gal(b1-4)GlcNAc(b1-3)GalNAc
Procedure, shortened: as §1

B1: AAL (Agrocybe aegerita), Q6WY08 (protein)
chain: MQGVNIYNISAGTSVDLAAPVTTGDIVTFFSSALNLNAGAGNPNNTTLNLFAENGAYLLHIAHRLQENVIIFNSRQPDGPWLVEQRVSDVANQFAGIDGKAMVTVFDHGDKYQVVINEKTVIQYTKQISGLTLSLSYNATEETSIFSTVVEAVTYTGLALEHHHHHH
Fuc(a1-2)Gal(b1-3)GalNAc
  glycan array binding signal (z-score): -0.198
[1]
  glycan array binding signal (z-score): -0.075
[2]
  glycan array binding signal (z-score): -0.394
[3]
  glycan array binding signal (z-score): 0.013
[4]
  glycan array binding signal (z-score): -0.151
[5]
  glycan array binding signal (z-score): -0.544
Fuc(a1-3)GlcNAc
  glycan array binding signal (z-score): -0.394
[6]
  glycan array binding signal (z-score): -0.005
Gal(a1-3)Gal
  glycan array binding signal (z-score): -0.04
Gal(a1-3)Gal(b1-4)GlcNAc
  glycan array binding signal (z-score): -0.342
[7]
  glycan array binding signal (z-score): -0.072
[8]
  glycan array binding signal (z-score): 0.969
Gal(b1-3)Gal(b1-4)GlcNAc
  glycan array binding signal (z-score): -0.287
Gal(b1-3)GalNAc
  glycan array binding signal (z-score): -0.177
[9]
  glycan array binding signal (z-score): -0.298
[10]
  glycan array binding signal (z-score): -0.341
[11]
  glycan array binding signal (z-score): -0.435
[12]
  glycan array binding signal (z-score): 0.927
[13]
  glycan array binding signal (z-score): 0.029
[14]
  glycan array binding signal (z-score): 0.316
[15]
  glycan array binding signal (z-score): -0.332
[16]
  glycan array binding signal (z-score): -0.263
[17]
  glycan array binding signal (z-score): 4.37
[18]
  glycan array binding signal (z-score): -0.265
[19]
  glycan array binding signal (z-score): 1.22
[20]
  glycan array binding signal (z-score): -0.033
[21]
  glycan array binding signal (z-score): 0.376
[22]
  glycan array binding signal (z-score): -0.163
[23]
  glycan array binding signal (z-score): 0.226
[24]
  glycan array binding signal (z-score): -0.105
